High-throughput results (PubChem)
Tau FP inhib: qHTS for Inhibitors of Tau Fibril Formation, Fluorescence Polarization | Microtubule-associated protein tau (Homo sapiens), P10636 | K18 P301L tau heparin fibrillization, Alexa594 FP, 6 h | Potency, µM (titrated, usually from 57.7 µM), inactives show at the top dose activity, negative = inhibition, usual class: inhibitors | actives 0.39% (n = 280,000) | AID 1468, 2008; note: nearly all actives have a fitted effect of over 55% in size
Target sequence (P10636 561-689 P618L limits assumed): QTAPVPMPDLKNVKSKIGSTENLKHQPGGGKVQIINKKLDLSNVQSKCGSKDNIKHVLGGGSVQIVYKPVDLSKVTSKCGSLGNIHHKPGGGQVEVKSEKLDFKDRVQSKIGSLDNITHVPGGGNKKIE
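K18 P301L tau (15 uM unlabeled/0.24 uM Alexa 594-labeled, final) + compound + heparin 20 uM final; 100 mM NaOAc pH 7; 6 hr 37 C; ThT 30 uM final added, 1 hr RT; FP ex 555/em 632 nm.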
Tau fluor cs: Counterscreen qHTS for Inhibitors of Tau Fibril Formation, Fluorescence Polarization; tau K18 P301L Alexa594 fluorescence, heparin fibrillization; Potency, µM (top dose mostly 57.7 µM), for the others: at the highest dose activity change, negative = decrease; actives 0.93% (n = 280,000); AID 1463, 2008; note: nearly all actives have a fitted effect of over 55% in size
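Human K18 P301L tau (15 uM unlabeled plus 0.24 uM Alexa 594-labeled, final) in 100 mM sodium acetate pH 7 was mixed with compound and 20 uM heparin and incubated 6 hr at 37 C.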
PLK1 PBD inh: qHTS for Inhibitors of PLK1-PDB (polo-like kinase 1 - polo-box domain): Primary Screen. Potency, µM, for inactives: max response, negative = inhibition, actives largely listed as inhibitors. AID 720504, 2013. Plk1 PBD binding of FITC phosphopeptide, fluorescence polarization. actives 2.8% (n = 360,000). Serine/threonine-protein kinase PLK1 (Homo sapiens), P53350; note: series mostly up to about 57 µM; nearly all actives have a fitted effect of over 65% in size
Target sequence (P53350 whole entry, looked up, the tested form may be a part): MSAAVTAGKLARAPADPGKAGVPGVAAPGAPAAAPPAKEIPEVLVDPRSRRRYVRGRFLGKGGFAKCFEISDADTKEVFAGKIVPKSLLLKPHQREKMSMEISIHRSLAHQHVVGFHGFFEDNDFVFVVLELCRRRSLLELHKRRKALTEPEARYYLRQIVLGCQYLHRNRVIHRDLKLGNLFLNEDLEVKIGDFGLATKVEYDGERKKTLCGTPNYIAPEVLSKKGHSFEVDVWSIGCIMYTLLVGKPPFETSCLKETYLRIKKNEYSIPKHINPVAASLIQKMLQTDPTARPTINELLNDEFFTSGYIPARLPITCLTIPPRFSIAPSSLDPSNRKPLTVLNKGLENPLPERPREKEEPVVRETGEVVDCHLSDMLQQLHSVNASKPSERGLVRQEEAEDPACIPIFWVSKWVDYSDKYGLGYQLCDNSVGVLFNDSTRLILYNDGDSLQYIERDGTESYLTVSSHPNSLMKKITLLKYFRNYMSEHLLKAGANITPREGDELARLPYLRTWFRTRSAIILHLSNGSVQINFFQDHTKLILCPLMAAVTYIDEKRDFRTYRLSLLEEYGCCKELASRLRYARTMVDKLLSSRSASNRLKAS
Tau fibril ThT: qHTS for Inhibitors of Tau Fibril Formation, Thioflavin T Binding; Microtubule-associated protein tau (Homo sapiens), P10636; recombinant tau K18 P301L (four-repeat tau fragment), heparin-induced fibrillization, ThT fluorescence; Potency, µM (top dose mostly 57.4 µM), for the others: top-dose activity, negative = inhibition, actives largely listed as inhibitors; actives 2.1% (n = 270,000); AID 1460, 2008; note: nearly all actives have a fitted effect of over 55% in size
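Recombinant human tau K18 fragment […] carrying P301L, 15 uM unlabeled plus 0.24 uM Alexa 594-labeled, was fibrillized with 20 uM heparin in 100 mM sodium acetate pH 7 for 6 hr at 37 C; 30 uM ThT fluorescence read after 1 hr.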
VDR inh: Inhibitors of the vitamin D receptor (VDR): qHTS. Potency, µM, without a hit: max response, negative = inhibition, actives largely listed as inhibitors. Vitamin D3 receptor (Homo sapiens), P11473. VDR-SRC2-3 peptide fluorescence polarization, 2 h. actives 0.93% (n = 400,000). AID 504847, 2011
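Compounds are added to VDR with labelled SRC2-3 coactivator peptide and held 2 h at room temperature. Inhibition of the VDR–peptide interaction is then read as a change in fluorescence polarization.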
Sfp PPTase inh: qHTS Assay for Inhibitors of Bacillus subtilis Sfp phosphopantetheinyl transferase (PPTase) | 4'-phosphopantetheinyl transferase ffp (Bacillus subtilis), Q9F4F7 | Biochemical Sfp PPTase activity, qHTS | Potency, µM, for inactives: largest response in the series, negative = inhibition, usual class: inhibitors | actives 3.5% (n = 310,000) | AID 1490, 2009;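 note: the enzyme is Sfp with the accession as filed and its product quenches rhodamine fluorescence; 0% = enzyme reaction without inhibitor and -100% = no enzyme wells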
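Compounds were incubated with enzyme (final 15 nM) for 15 min at room temperature before substrate addition started the reaction. Fluorescence at 525 nm excitation, 598 nm emission was recorded immediately and after 30 minutes.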
The depositor's hits bear a star; ? = inconclusive; . = no result given; [ ] = another dose, or the depositor's remark. Rows were chosen to be rich in hits. Some 6% of all compounds tested hit in one or more screens of this group. Calls come from the whole dose curve; as a rule, active = well fitted curve in the direction sought with a large enough effect; inconclusive = small, poorly fitted or top-dose-only effect, or another doubt; inactive = no such curve, though single readings can be large; an effect the other way counts as inactive or inconclusive. Unless noted, % is set by controls: 0 for no effect and ±100 for the full control effect; potency is the fitted concentration of half-maximal effect.

SMILES	Tau FP inhib	Tau fluor cs	PLK1 PBD inh	Tau fibril ThT	VDR inh	Sfp PPTase inh
COc1ccc(C2c3c(n(C)c4ccccc34)C(=O)N2CC(=O)Nc2ccc(Cl)cc2)cc1 (stereo not drawn)	-13%	-22%	.	1%	-2%	.
Cc1ccc(C(=O)CSc2nsc(C)c2C#N)cc1	-13%	-24%	15µM*	?	?	20µM*
Cc1cccc(NC(=O)Cn2c(O)c(N=NC(N)=S)c3ccccc32)c1	-6%	?	?	?	-15%	40µM*
O=C(c1ccc(-c2cccc(Cl)c2)o1)N1CCN(c2ccc([N+](=O)[O-])cc2)CC1	0%	-15%	27µM*	?	?	-23%
COc1ccc(/C=C/c2nc(-c3ccccc3O)n[nH]2)cc1OC	?	16µM*[quencher]	4%	10%	-24%	4%
COc1ccc(NC(=O)C(C)Sc2ccccc2)cc1 (stereo not drawn)	-3%	-7%	0%	-5%	0%	6%
Oc1ccccc1OCc1nc2ccccc2s1	-1%	-17%	?	?	-1%	?
COC(=O)C1=C(c2ccccc2)c2ccccc2S(=O)(=O)N1CC(=O)Nc1cccc(C(C)=O)c1	?	?	.	3%	10%	.
O=C(CSc1nc2c(cnn2-c2ccccc2)c(=O)[nH]1)N1CCOCC1	-9%	-8%	13µM*	-6%	-2%	-11%
Cc1ccc(S(=O)(=O)N2CCCC2C(=O)OCC(=O)Nc2ccc3c(c2)OCO3)cc1 (stereo not drawn)	6%	-25%	1%	-17%	2%	6%
COCCCNc1nc2nonc2nc1N1CCN(C2CCCC2)CC1	3%	2%	3%	6%	17%	11%
CCOC(=O)c1c(N)sc(C(O)(C(F)(F)F)C(F)(F)F)c1-c1ccc(F)cc1	9%	?	0%	-13%	7%	14%
COc1ccc(NS(=O)(=O)c2cc(NC(=O)c3cnccn3)ccc2N2CCCC2)cc1	2%	?	21µM*	?	?	-24%
Cc1ccc([N+](=O)[O-])cc1Nc1nc(N2CCCC2)nc(N2CCCC2)n1	.	.	19µM*	.	79µM*	-15%
COc1ccc(N(CC(=O)N/N=C/c2ccc(F)cc2)S(=O)(=O)c2ccccc2)cc1	.	.	10%	.	8%	6%
Cc1cc(-c2ccccc2)nc2c(Br)c(=O)[nH]n12	?	-17%	-6%	10µM*	-9%	5%
Cc1cc(Cl)cc2sc(=S)[nH]c12	.	.	13µM*	.	?	.
Cn1c(CNc2ccc(O)cc2)nc2ccccc21	.	.	-6%	.	3%	79µM*
O=C(/C=C/c1ccco1)NCC1CCCO1 (stereo not drawn)	?	-20%	-13%	14µM*	-6%	-70%
CCOC(=O)c1ccc2ncc(C(=O)OCC)c(Nc3ccc(N4CCOCC4)cc3)c2c1	2%	-26%	4%	?	-2%	50µM*
COCCNC(=O)CCCn1c(SCC(=O)Nc2cccc(C)c2)nc2c(sc3ccccc32)c1=O	?	-12%	.	?	4%	.
Cc1ccc(SCC(=O)Nc2nnc(C(C)(C)C)s2)cc1	.	.	21µM*	.	4%	-2%
Cc1ccc(-n2ncc(C#N)c2/N=C/N2CCN(C)CC2)cc1	3%	11%	-6%	2%	4%	12%
COc1cc(C(=O)OCC(=O)Nc2ccc(C)cc2)cc(OC)c1OC	.	.	-12%	.	-1%	17%
Cc1ccc(C)c(NC(=O)CN2C(=O)C3CC=CCC3C2=O)c1 (stereo not drawn)	.	.	-11%	.	.	.
SMILES	Tau FP inhib	Tau fluor cs	PLK1 PBD inh	Tau fibril ThT	VDR inh	Sfp PPTase inh
Cc1ccc(S(=O)(=O)ON2C(=O)c3cccc4cccc(c34)C2=O)cc1	-20%	-20%	-11%	-5%	1%	-6%
O=C(c1ccco1)N1CCC2(CCN(Cc3nccs3)CC2)CC1	.	.	.	.	-1%	21%
S=c1nc(-c2ccccc2)n(Cc2ccco2)c2c1CCCC2	-4%	-13%	.	?	.	-21%
COC(=O)Cc1nnc(SCC(=O)Nc2ccccc2)c2ccccc12	.	.	-1%	.	79µM*	10%
CCCCCC(O)(CCN1CCCCC1)c1ccc(OCC)cc1 (stereo not drawn)	8%	-10%	17µM*	-19%	?	-13%
CC(NC(=O)Nc1ccccc1O)(C(F)(F)F)C(F)(F)F	-1%	-14%	27µM*	?	10%	?
Cc1nn(CC(=O)NC2C(=O)N3C(C(=O)O)=C(CSc4nnnn4C)CSC23)cc1Br (stereo not drawn)	-12%	-7%	-11%	?	1%	?
COc1ccc(-n2c(-c3ccc(Cl)cc3Cl)n[nH]c2=S)c(OC)c1	.	.	24µM*	.	?	16%
COc1ccc(C2NC(=O)C(C#N)=C(S)N2c2cccc(C)c2)cc1OC (stereo not drawn)	?	-15%	?	?	?	32µM*
CC(C)Oc1cccc(C(=O)Nc2ccc3oc(-c4ccccc4)nc3c2)c1	?	?	.	3%	0%	.
O=C(CNC(=O)C(c1ccccc1)c1ccccc1)OCC(=O)c1ccc2ccccc2c1	.	.	.	.	62%	.
CN(C)S(=O)(=O)N1CCC(Oc2cccc(C(=O)NC3CCCCC3)c2)CC1	.	.	15µM*	.	?	15%
CC(C)Cc1ccc(S(=O)(=O)N2CCC(c3ccncc3)CC2)cc1	8%	-10%	.	1%	8%	.
CCS(=O)(=O)N1CCC(C(=O)NCc2cccnc2)CC1	7%	3%	-1%	-3%	11%	32%
O=C(O)c1ccc(-c2ccccc2C(F)(F)F)o1	6%	10%	4%	10%	15%	14%
N#Cc1c(/N=C/C=C/c2ccccc2)sc2c1CCCC2	1%	-12%	9.5µM*	?	?	25µM*
O=C(NCCCN1CCN(c2ccccc2F)CC1)c1ccc2nc(CCc3ccccc3)oc2c1	1%	-16%	.	?	2%	.
CC(=O)c1c(C)[nH]c(C(=O)N2CCCC(C)C2)c1C (stereo not drawn)	.	.	-2%	.	-3%	11%
O=C(NCc1cccc(C(F)(F)F)c1)c1csc([C@@H]2O[C@H](CO)[C@H](O)[C@H](O)[C@H]2O)n1	.	.	4%	.	.	.
